Each structure is given as a SMILES string. The whole screen tested about 190,000 compounds, of which about 1,300 (0.68%) were called active. Only a selection was taken, and actives are over-represented in it overall. Values without a mark were called inactive. Cut-off read from the data, not from the text of the source: active = inhibition above about 50%; inactive = the rest.

Mannose-6-phosphate isomerase (Homo sapiens), sequence (P34949 whole entry, looked up): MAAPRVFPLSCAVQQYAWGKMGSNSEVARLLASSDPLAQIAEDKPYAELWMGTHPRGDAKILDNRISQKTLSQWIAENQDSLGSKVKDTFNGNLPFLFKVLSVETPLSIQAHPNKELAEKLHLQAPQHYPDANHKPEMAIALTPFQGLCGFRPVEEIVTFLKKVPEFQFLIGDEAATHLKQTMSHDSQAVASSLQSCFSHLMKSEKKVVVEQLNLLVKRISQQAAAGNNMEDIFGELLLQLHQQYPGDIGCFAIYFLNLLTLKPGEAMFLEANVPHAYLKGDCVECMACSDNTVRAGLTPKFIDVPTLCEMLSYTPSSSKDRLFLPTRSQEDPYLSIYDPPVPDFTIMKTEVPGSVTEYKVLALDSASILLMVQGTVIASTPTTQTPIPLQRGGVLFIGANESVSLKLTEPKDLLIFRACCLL

This assay has as its target Mannose-6-phosphate isomerase (Homo sapiens) (UniProt P34949). Briefly: human PMI inhibitors, high substrate, primary screen, biochemical, fluorescence intensity, high mannose 6-phosphate (AID 1220). The conditions noted are these: recombinant PMI enzyme, coupled fluorescence intensity; at 20 µM; hits give high values.
Consider `Cc1ccc2nc(-c3ccccc3)c(CN3CCOCC3)n2c1`, for which the inhibition was -1%.

With `COc1ccccc1N1CCN(C(=O)c2ccc3c(Cl)c4c(nc3c2)CCCC4)CC1`, the inhibition is 14.1%.

Take `Cc1cc(Cl)ccc1OCCCC(=O)N1CCCCC1`: the inhibition is -5.5%.

`O=C(CN(C(=O)Cn1nnc(-c2ccccc2F)n1)c1cccc2c1CCCC2)NCc1ccccc1`: the inhibition is 28.1%.

With `Cc1ccc(OCC(=O)c2cc(C)c(C)cc2C)c([N+](=O)[O-])n1`, the inhibition is 4.2%.

Regarding `C#CCOCCOCCOCCNc1nc(N2CCN(C(=O)[C@H]([C@@H](C)CC)n3cc(CCCCN)nn3)CC2)nc(N2CCN(C(=O)[C@H](C)n3cc(CCC(=O)O)nn3)CC2)n1`, the inhibition is -27.7%.

With `COc1ccc(NC(=S)Nc2ccccc2)cn1`, the inhibition was 8.5%.

For the compound `CCC(=O)N1CCN(c2ccccc2NC(=O)Cc2ccccc2)CC1`, the inhibition was 3.5%.

As for `Nc1ccc2cn[nH]c2c1`, the inhibition was 53.1% (active).

For `CC(=O)c1ccc2cccc3c2c1N=CN3C`, the inhibition was 55.2% (active).

For the compound `CN1CCN(C(c2cccnc2)c2ccc3cccnc3c2O)CC1` (configuration not stated), the inhibition is 39.6%.

As to `CCCCCn1c(=O)[nH]c2c(c1=O)CCC2`, the inhibition was 4.7%.

For `COc1ccc(C2CC(c3c(Cl)cccc3Cl)n3nc(N)nc3N2)cc1` (configuration not stated), the inhibition was 56.3% (active).

As to `O=C1CC(c2ccccc2)CC(O)=C1C=NCc1ccccc1Cl` (configuration not stated), the inhibition was 4.3%.

On to `CCOC(=O)Cc1csc(NC(=O)CSc2nnc(Cc3csc(N)n3)n2C)n1`, for which the inhibition was 14.4%.

As to `COC(=O)c1c(O)c2c([nH]c1=O)CCCC2`, the inhibition is -0.6%.

`CCN(Cc1cc(=O)n2ccsc2n1)c1cccc2ccccc12`: the inhibition is 67.3% (active).

Turning to `CCCC(=O)OCCNc1cc(SCc2ccco2)c2nonc2c1[N+](=O)[O-]`, the inhibition is 40.5%.

For `O=C1CCC(C(=O)OC(C(=O)c2c[nH]c3ccccc23)c2ccccc2)=NN1` (configuration not stated), the inhibition is -1.8%.

For `CCOC(=O)c1c(C)[nH]c(C)c1C(=O)COC(=O)c1ccc(Cl)c(S(N)(=O)=O)c1`, the inhibition was -8.6%.

In the case of `Cc1cc(N)ccc1N1CCCC1`, the inhibition was 25.9%.

As for `Cc1cc(NC(=O)C2CC2)ncc1NC(=O)C12CC3CC(CC(C3)C1)C2`, the inhibition is 5.3%.

For `O=C(O)c1ccccc1/C=N/Nc1nc(N2CCCCC2)nc(N2CCCCC2)n1`, the inhibition was -0.2%.

Turning to `COc1ccc(/C=N/c2c(-c3ccc(OC)cc3)nc3n2CCS3)cc1`, the inhibition is 57.2% (active).

`COc1ccc2c(c1)CCc1sc(NC(=O)c3ccco3)nc1-2`: the inhibition was 60.6% (active).

As for `Oc1ccc(/C=N/N=C/c2ccc(O)cc2)cc1`, the inhibition is -2.8%.

Take `COCCNC(=S)Nc1cccc2cnccc12`: the inhibition was 48%.

In general, inhibition refers to the change of the read-out against control, counted positive when it falls.
